Experimental data from publication PMC7862700, “An all-to-all approach to the identification of sequence-specific readers for epigenetic DNA modifications on cytosine”.

Key:
Assay in all cases: DAPPL (digital affinity profiling via proximity ligation, sequencing); 10 mM Tris-HCl pH 7.5, 50 mM NaCl, 1 mM DTT, 4% glycerol, room temperature, 30 min; GST-TFs on glutathione beads, 16-mer random dsDNA library, 0.1% formaldehyde crosslink after washing; high values mean tight binding
[1] = target: T1, FEV (Homo sapiens, UniProt Q99581 1-238); conditions: protein: recombinant; tags: N-terminal GST; dsDNA, one strand shown
T1 sequence: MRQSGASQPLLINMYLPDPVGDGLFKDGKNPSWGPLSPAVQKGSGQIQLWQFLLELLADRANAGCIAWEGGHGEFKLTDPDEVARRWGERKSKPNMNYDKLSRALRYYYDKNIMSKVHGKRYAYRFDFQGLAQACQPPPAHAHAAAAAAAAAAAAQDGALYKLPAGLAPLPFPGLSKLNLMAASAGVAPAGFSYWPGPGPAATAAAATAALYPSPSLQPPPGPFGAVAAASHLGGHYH
In short: (§1)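 Yeast served to express human transcription factors as GST fusions, which were then captured on glutathione beads and labelled with DNA barcodes. Pooled with a tag-only sample, they were incubated with 200 nmole of a 16-mer random double-stranded DNA library for 30 min at room temperature in Tris/NaCl/DTT/glycerol buffer, washed, crosslinked with 0.1% formaldehyde, ligated by proximity, amplified by PCR and sequenced. Dividing each hexamer's read frequency for a factor by its frequency for the tag-only sample gives the binding signal.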

[2] = target: ETV5 (Homo sapiens, UniProt P41161 1-510); conditions: protein: recombinant; tags: N-terminal GST; dsDNA, one strand shown
In short: as §1

[3] = target: HSF1 (Homo sapiens, UniProt Q00613 1-529); conditions: protein: recombinant; tags: N-terminal GST; chain copies: 3; dsDNA, one strand shown
In short: as §1

[4] = target: T2, SPIC (Homo sapiens, UniProt Q8N5J4 1-248); conditions: protein: recombinant; tags: N-terminal GST; dsDNA, one strand shown
T2 sequence: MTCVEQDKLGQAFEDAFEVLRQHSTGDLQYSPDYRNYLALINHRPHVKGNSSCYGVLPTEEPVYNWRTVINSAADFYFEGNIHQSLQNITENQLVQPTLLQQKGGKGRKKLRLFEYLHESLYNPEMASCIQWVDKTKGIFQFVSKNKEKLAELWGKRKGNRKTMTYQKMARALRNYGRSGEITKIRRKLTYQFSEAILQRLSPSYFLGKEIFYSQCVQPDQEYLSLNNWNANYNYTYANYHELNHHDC
In short: as §1

[5] = target: ELF4 (Homo sapiens, UniProt Q99607 1-663); conditions: protein: recombinant; tags: N-terminal GST; dsDNA, one strand shown
In short: as §1

[6] = target: T3, ELK4 (Homo sapiens, UniProt P28324-2 1-405); conditions: protein: recombinant; tags: N-terminal GST; dsDNA, one strand shown
T3 sequence: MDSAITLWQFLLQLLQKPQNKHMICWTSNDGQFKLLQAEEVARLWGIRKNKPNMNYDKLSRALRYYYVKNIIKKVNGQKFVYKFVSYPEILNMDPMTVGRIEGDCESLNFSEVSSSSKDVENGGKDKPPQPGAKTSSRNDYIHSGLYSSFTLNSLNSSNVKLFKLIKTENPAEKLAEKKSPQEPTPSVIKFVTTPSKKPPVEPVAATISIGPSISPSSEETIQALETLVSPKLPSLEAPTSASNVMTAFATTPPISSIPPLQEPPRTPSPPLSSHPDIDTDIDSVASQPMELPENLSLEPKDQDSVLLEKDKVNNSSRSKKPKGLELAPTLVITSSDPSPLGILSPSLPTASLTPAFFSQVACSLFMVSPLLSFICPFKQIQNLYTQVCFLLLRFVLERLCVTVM
In short: as §1

[7] = target: T4, ETV2 (Homo sapiens, UniProt O00321 1-342); conditions: protein: recombinant; tags: N-terminal GST; dsDNA, one strand shown
T4 sequence: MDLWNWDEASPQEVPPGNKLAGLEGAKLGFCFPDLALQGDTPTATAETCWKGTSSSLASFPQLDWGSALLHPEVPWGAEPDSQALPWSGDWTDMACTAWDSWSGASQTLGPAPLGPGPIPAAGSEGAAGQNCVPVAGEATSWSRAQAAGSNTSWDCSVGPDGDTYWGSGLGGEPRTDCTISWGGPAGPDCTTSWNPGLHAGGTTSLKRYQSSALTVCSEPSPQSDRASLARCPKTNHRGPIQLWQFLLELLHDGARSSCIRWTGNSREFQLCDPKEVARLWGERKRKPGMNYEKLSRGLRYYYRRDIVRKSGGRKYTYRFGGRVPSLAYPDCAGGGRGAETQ
In short: as §1

[8] = target: T5, ELF3 (Homo sapiens, UniProt P78545 1-371); conditions: protein: recombinant; tags: N-terminal GST; dsDNA, one strand shown
T5 sequence: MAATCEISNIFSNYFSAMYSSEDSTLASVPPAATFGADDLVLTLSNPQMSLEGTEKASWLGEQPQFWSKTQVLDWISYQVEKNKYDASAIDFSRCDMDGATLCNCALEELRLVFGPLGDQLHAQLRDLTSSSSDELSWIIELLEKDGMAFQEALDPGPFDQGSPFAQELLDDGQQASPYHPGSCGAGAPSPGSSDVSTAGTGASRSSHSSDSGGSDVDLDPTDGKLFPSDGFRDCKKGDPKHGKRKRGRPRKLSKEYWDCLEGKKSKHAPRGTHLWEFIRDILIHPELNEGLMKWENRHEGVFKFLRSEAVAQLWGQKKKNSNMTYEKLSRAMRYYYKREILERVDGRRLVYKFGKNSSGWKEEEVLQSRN
In short: as §1

[9] = target: CRX (Homo sapiens, UniProt O43186 1-299); conditions: protein: recombinant; tags: N-terminal GST; dsDNA, one strand shown
In short: as §1

[10] = target: ETV1 (Homo sapiens, UniProt P50549 1-477); conditions: protein: recombinant; tags: N-terminal GST; dsDNA, one strand shown
In short: as §1

[11] = target: T6, ERF (Homo sapiens, UniProt P50548 1-548); conditions: protein: recombinant; tags: N-terminal GST; dsDNA, one strand shown
T6 sequence: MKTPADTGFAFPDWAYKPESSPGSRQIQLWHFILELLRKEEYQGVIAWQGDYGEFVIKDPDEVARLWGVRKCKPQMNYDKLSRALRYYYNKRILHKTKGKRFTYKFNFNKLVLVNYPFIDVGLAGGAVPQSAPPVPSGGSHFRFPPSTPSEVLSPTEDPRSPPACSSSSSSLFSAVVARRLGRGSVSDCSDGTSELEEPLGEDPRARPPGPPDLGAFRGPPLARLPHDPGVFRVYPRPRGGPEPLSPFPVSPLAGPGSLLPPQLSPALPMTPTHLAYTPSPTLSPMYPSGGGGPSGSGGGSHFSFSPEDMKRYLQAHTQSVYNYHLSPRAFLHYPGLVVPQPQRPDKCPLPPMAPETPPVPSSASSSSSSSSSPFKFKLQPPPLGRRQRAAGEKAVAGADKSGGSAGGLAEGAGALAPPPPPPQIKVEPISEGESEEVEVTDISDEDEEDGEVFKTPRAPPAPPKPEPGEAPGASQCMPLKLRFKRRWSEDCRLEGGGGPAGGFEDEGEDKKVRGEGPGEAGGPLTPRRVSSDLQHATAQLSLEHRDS
In short: as §1

[12] = target: T7, ETV3L (Homo sapiens, UniProt Q6ZN32 1-361); conditions: protein: recombinant; tags: N-terminal GST; dsDNA, one strand shown
T7 sequence: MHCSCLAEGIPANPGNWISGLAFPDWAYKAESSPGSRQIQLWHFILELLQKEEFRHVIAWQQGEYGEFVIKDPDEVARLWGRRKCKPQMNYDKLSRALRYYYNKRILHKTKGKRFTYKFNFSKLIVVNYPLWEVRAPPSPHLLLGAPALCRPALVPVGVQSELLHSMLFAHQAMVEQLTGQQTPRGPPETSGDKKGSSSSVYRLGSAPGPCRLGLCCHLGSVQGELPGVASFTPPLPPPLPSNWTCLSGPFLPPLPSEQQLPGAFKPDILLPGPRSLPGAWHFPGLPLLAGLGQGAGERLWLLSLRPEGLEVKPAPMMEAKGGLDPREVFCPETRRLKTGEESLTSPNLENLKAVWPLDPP
In short: as §1

[13] = target: T8, ETS2 (Homo sapiens, UniProt P15036 1-469); conditions: protein: recombinant; tags: N-terminal GST; dsDNA, one strand shown
T8 sequence: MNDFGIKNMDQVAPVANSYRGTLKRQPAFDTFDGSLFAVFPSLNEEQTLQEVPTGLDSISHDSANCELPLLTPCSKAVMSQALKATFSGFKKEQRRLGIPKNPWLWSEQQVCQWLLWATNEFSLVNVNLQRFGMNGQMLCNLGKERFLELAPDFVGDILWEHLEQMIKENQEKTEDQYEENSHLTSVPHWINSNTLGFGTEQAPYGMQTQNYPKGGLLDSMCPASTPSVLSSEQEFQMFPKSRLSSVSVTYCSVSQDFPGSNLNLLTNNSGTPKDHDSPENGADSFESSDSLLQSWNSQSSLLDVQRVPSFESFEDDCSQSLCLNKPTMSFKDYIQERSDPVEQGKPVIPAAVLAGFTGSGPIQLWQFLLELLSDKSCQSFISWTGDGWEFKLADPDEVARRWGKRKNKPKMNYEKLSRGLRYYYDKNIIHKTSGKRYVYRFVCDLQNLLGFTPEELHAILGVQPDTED
In short: as §1

[14] = target: T9, SPDEF (Homo sapiens, UniProt O95238 1-335); conditions: protein: recombinant; tags: N-terminal GST; dsDNA, one strand shown
T9 sequence: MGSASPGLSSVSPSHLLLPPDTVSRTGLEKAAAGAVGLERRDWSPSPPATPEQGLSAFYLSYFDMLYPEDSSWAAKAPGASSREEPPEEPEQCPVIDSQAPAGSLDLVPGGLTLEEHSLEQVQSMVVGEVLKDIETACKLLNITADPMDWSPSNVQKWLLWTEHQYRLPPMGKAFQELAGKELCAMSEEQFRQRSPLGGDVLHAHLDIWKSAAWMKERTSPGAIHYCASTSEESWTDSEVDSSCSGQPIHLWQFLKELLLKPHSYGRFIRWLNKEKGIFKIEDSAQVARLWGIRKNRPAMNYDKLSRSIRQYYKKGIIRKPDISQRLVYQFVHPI
In short: as §1

[15] = target: T10, ETV7 (Homo sapiens, UniProt Q9Y603 1-341); conditions: protein: recombinant; tags: N-terminal GST; dsDNA, one strand shown
T10 sequence: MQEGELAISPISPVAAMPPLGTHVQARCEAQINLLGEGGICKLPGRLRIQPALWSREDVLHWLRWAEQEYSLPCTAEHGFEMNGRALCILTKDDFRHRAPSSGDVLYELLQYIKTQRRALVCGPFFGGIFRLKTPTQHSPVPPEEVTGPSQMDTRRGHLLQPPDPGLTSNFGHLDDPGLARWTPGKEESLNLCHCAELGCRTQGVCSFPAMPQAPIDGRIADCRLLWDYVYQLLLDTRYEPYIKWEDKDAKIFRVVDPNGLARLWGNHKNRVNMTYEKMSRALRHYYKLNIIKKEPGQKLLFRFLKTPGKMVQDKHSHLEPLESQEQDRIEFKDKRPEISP
In short: as §1

[16] = target: T11, ELF5 (Homo sapiens, UniProt Q9UKW6-2 1-255); conditions: protein: recombinant; tags: N-terminal GST; dsDNA, one strand shown
T11 sequence: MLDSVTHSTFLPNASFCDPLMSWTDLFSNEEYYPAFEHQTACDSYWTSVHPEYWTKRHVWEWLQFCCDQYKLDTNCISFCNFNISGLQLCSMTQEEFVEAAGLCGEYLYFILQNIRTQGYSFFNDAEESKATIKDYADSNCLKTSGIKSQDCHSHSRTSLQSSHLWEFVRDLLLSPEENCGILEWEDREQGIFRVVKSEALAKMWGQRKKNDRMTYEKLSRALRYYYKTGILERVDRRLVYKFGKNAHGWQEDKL
In short: as §1

[17] = target: T12, ETV3 (Homo sapiens, UniProt P41162-2 1-143); conditions: protein: recombinant; tags: N-terminal GST; dsDNA, one strand shown
T12 sequence: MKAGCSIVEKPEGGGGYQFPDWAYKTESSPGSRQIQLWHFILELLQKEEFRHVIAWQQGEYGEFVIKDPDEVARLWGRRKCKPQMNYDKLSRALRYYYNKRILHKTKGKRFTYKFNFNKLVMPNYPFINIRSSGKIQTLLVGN
In short: as §1

[18] = target: ETV6 (Homo sapiens, UniProt P41212 1-452); conditions: protein: recombinant; tags: N-terminal GST; dsDNA, one strand shown
In short: as §1

Chain of ETV5 (P41161 whole entry): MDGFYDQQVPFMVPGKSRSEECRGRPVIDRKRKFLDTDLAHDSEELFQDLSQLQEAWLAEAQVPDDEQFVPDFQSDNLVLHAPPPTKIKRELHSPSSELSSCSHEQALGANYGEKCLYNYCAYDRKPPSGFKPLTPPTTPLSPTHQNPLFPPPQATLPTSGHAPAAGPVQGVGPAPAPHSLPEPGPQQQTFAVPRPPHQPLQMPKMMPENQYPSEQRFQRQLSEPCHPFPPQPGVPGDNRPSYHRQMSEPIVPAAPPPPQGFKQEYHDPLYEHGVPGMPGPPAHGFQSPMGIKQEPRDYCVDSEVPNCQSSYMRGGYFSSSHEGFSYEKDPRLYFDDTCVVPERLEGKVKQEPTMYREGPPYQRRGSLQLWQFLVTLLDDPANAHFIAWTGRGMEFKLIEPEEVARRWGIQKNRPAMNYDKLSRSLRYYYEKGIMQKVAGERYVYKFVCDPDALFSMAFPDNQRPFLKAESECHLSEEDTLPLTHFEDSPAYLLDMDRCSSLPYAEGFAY
Chain of ETV6 (P41212 whole entry): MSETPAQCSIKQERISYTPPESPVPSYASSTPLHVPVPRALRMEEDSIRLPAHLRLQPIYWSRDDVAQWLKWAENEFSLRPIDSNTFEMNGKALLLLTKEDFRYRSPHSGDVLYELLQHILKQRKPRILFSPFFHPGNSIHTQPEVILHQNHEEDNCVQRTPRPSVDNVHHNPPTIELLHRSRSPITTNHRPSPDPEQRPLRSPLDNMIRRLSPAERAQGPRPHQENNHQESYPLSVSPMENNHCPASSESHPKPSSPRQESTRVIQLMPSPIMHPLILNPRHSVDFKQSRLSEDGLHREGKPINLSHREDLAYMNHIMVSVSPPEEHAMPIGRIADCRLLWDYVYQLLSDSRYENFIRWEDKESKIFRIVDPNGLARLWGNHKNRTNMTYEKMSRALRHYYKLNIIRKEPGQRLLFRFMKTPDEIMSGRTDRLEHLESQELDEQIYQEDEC
Chain of HSF1 (Q00613 whole entry): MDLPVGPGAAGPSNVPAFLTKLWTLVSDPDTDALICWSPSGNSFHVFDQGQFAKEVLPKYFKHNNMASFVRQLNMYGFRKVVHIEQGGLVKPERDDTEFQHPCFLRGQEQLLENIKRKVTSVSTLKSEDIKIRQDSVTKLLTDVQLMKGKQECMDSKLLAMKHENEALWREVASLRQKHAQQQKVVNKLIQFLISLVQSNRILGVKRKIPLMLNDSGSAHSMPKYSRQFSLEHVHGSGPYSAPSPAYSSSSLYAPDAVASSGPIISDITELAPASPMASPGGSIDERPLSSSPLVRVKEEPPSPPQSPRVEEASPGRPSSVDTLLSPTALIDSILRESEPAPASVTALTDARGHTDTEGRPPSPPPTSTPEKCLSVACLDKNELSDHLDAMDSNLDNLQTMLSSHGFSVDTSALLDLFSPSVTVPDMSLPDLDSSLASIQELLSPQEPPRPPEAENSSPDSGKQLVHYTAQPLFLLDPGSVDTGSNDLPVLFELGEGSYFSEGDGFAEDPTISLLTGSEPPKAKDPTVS
Chain of CRX (O43186 whole entry): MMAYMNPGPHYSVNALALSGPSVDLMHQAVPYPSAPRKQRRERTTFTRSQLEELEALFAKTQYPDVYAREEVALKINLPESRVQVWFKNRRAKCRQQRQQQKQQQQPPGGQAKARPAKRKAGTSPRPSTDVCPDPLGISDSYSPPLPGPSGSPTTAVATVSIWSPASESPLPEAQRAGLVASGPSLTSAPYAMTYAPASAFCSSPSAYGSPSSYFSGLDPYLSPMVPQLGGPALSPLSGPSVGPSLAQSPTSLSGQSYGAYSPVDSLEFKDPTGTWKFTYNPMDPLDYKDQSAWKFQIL
Chain of ETV1 (P50549 whole entry): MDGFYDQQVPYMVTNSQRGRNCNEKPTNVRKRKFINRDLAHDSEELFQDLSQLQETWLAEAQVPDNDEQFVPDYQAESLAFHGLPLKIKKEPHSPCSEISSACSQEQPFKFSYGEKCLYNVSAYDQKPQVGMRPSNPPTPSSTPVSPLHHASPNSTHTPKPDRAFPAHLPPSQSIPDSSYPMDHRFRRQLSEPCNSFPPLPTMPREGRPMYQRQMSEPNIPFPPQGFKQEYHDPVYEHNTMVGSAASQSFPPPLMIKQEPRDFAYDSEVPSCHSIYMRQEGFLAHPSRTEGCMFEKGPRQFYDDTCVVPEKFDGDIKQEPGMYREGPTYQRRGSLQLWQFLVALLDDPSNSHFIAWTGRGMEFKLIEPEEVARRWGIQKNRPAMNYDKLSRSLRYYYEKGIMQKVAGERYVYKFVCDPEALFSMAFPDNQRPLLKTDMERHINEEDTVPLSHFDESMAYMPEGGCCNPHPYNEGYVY
Chain of ELF4 (Q99607 whole entry): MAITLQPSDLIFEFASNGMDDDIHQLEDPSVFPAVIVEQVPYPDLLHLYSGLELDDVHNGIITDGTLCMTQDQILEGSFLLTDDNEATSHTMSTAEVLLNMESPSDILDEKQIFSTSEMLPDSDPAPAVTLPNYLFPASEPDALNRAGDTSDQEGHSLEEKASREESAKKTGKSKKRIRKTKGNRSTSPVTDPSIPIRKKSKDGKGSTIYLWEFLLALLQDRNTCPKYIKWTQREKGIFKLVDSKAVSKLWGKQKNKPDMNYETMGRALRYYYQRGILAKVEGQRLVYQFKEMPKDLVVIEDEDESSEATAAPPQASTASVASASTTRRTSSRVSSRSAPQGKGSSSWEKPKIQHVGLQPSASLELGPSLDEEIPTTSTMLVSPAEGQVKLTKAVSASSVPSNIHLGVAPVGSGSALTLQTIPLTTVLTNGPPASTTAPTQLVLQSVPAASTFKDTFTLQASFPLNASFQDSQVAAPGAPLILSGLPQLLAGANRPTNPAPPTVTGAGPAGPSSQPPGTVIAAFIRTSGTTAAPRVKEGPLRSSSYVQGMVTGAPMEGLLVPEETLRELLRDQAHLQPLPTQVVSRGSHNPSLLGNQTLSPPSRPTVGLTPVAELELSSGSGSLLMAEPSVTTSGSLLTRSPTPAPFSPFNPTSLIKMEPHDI

TAATTT
binding signal [1]: 1.35 fold enrichment (6-mer frequency, TF over GST control) | binding signal [2]: 1.46 fold enrichment (6-mer frequency, TF over GST control) | binding signal [3]: 1.64 fold enrichment (6-mer frequency, TF over GST control) | binding signal [4]: 1.41 fold enrichment (6-mer frequency, TF over GST control) | binding signal [5]: 1.36 fold enrichment (6-mer frequency, TF over GST control) | binding signal [6]: 1.38 fold enrichment (6-mer frequency, TF over GST control) | binding signal [7]: 1.58 fold enrichment (6-mer frequency, TF over GST control) | binding signal [8]: 1.49 fold enrichment (6-mer frequency, TF over GST control) | binding signal [9]: 2.03 fold enrichment (6-mer frequency, TF over GST control) | binding signal [10]: 1.35 fold enrichment (6-mer frequency, TF over GST control) | binding signal [11]: 1.43 fold enrichment (6-mer frequency, TF over GST control) | binding signal [12]: 1.48 fold enrichment (6-mer frequency, TF over GST control) | binding signal [13]: 1.41 fold enrichment (6-mer frequency, TF over GST control) | binding signal [14]: 1.32 fold enrichment (6-mer frequency, TF over GST control) | binding signal [15]: 1.37 fold enrichment (6-mer frequency, TF over GST control) | binding signal [16]: 1.46 fold enrichment (6-mer frequency, TF over GST control) | binding signal [17]: 1.24 fold enrichment (6-mer frequency, TF over GST control) | binding signal [18]: 1.39 fold enrichment (6-mer frequency, TF over GST control)
